The values below come from PubChem BioAssay.

Results filed as inconclusive are left out. The source made the active and inactive calls.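 Rule for the calls, unless noted: active = viability at or below 10% of carrier control in both of two separate runs; inconclusive = viability at or below 10% in only one of the two runs; inactive = the rest.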

A short description of assay [1]: reducers of endogenous Her2 protein level, primary screen, SKBR3 breast tumor cells, AlphaScreen, ATP viability (AID 461;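 active = Her2 level under about 52% in both replicate screens, with viability over 70% of control, limit read from the data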;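 for Her2 level: lower value means less Her2 protein in the cells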;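 for viability: percent of carrier control wells set as 100% viability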). To be noted: 18-24 h, measured here: SKBR3 viability, ATP luminescence, at 10 µM. (In general: In Alpha technology, singlet oxygen from a donor bead excites a nearby acceptor bead.)
Assay [2] deals with Receptor tyrosine-protein kinase erbB-2 (Homo sapiens) (UniProt P04626). The assay is described as above. Conditions: 18-24 h, at 10 µM, stronger effect = lower value.
Assay [3] is described as follows: SK-BR-3 cell growth inhibitors, pilot screen, 24 h, human (AID 572).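 Note: compound exposure lasted between 18 and 24 h rather than exactly 24 h; 100% = carrier-treated control wells.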 Conditions: SK-BR-3 viability, CellTiter-Glo luminescence, at 10 µM, stronger effect = lower value.
Assay [4] can be described thus: HUVEC growth inhibition – cell-based, human, primary screen (AID 575;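 active = viability at or below 30% in both replicate assays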;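 note: 100% = median of untreated cell wells with 0.1% DMSO on each plate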). To be noted: HUVEC proliferation, CellTiter-Glo luminescence, 72 h; at 10 µM; stronger effect = lower value.
A short description of assay [5]: growth inhibitors of H69AR lung tumor, primary screen, human, duplicate replicates (AID 580;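 active = viability at or under a set limit in both replicates, limit being median viability minus 3 SD, cut at about 48% in these data, passing the limit was not always enough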;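 note: 100% = mean luminescence of untreated wells and 0% = no signal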). Conditions: H69AR lung tumor cells viability, ATP luminescence, 72 h; at 10 µM; stronger effect = lower value.
The nature of assay [6]: reversal of MRP1-mediated doxorubicin resistance, pilot screen, H69AR cells, doxorubicin co-treatment (AID 601;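 active = viability loss from added drug above about 55%, and viability with drug at most 40%, in both replicates, limit read from the data, passing the limit was not always enough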). Conditions: CellTiter-Glo, 72 h, at 10 µM; for differential viability (reversal): stronger effect = higher value. In general terms: Cellular ATP, detected with luciferase, serves as a proxy for viable cell number.
Assay [7] is described as follows: 384-well plate pilot, post-Golgi transport modulator project, inhibition of yeast transport mutant growth (AID 636; in the data active = inhibition above about 31%). Conditions: absorbance 615 nm, about 18 h, stronger effect = higher value.
A short description of assay [8]: growth suppression of yeast trafficking mutant, preliminary HTS, modulators of trafficking downstream of Golgi apparatus project, 1536-format plate, OD 615 nm (AID 637; in the data active = inhibition above about 30%). Conditions: yeast transport mutant growth, absorbance 615 nm, 18 h; stronger effect = higher value.
The nature of assay [9]: OD615 S. cerevisiae growth inhibition, permissive medium, pilot counter-assay, permissive growth control for S. cerevisiae lifespan shortening project (AID 705;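 active = growth inhibition above 25% in both replicates, a cutoff set 3 SD above the mean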). To be noted: OD615, 24 h, at 10 µM, stronger effect = higher value.
Assay [10] is described as follows: Restrictive medium S. cerevisiae growth inhibition, OD615, pilot screen of yeast lifespan reduction project, restrictive growth control (AID 706;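 active = growth inhibition above a set limit, 3 SD over mean compound inhibition, in both replicates, cut at about 43% in these data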;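 note: modified DeaD lifespan yeast strain shifted to restrictive glucose medium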). Conditions: OD615, 48 h, at 10 µM, stronger effect = higher value.
The nature of assay [11]: viability gain of MRP-1-high H69AR cells under doxorubicin, pilot screen, MRP-1 activator project, CellTiter-Glo, duplicate (AID 807;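 active = viability increase at or above a cutoff of the median across tested compounds plus 3 SD, cut at about 8.5% in these data, passing the limit was not always enough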;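 note: compound pretreatment 18-22 h then 72 h combined with doxorubicin; 0% = doxorubicin alone and 100% = vehicle without doxorubicin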). Conditions: H69AR viability with doxorubicin, CellTiter-Glo luminescence; at 10 µM; stronger effect = higher value.
Assay [12] is described as follows: growth suppression of beta-catenin knockout HCT116, pilot screen, human colon tumor cells (AID 823;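 active = cell viability at or below a set limit in both duplicate runs, the limit being the all-compound median minus 4 SD, cut at about 23% in these data, passing the limit was not always enough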;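 note: 0% = wells killed by 20 µM Hyamine and 100% = untreated DMSO cell wells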). To be noted: CellTiter-Glo, 60 h, at 10 µM, stronger effect = lower value.
Assay [13] is described as follows: growth suppression of PTEN-deleted HCT116, pilot screen, cell-based, HCT116 clonal line, CellTiter-Glo (AID 824;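 active = viability at or below 27.92% in each of two runs, the all-compound median minus 4 SD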;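 note: 0% = 20 µM Hyamine control and 100% = vehicle cell control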). Conditions: 60 h, at 10 µM, stronger effect = lower value.
The nature of assay [14]: inhibitors of the yeast RAM network, pilot screen, dse1pr::URA3 reporter, 5-FOA selection (AID 869;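 active = inhibition over a set limit, the all-compound mean plus 3 SD, in both replicate runs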;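 note: 0% = DMSO wells with no growth and 100% = 10 µM 1-NA-PP1 with full growth; RAM network block rescues cells from 5-FOA so hits raise OD615 growth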). Conditions: S. cerevisiae dse1pr::URA3 5-FOA growth, OD615, 2 d; at 10 µM; stronger effect = higher value; strain carries analog-sensitive mutant Cbk1 kinase.
Assay [15] in a line: RAM signaling pathway blockade in yeast – S. cerevisiae, Pdr1DBD-CYC8 efflux-inhibited sensitized strain, primary screen (AID 1298;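 active = RAM network inhibition above 8.4% in each of two replicates, 3 SD over the compound average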;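 note: 0% = DMSO untreated cells without growth and 100% = 10 µM 1-NA-PP1 full growth; higher means more yeast growth rescued from 5-FOA killing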). Conditions: S. cerevisiae cbk1-as DSE1-URA3 strain, 5-FOA growth OD615, 2 d; at 50 µM; stronger effect = higher value.
Where [16] appears, read: H69AR cells + 2 uM doxorubicin, measured here: viability with 2 uM doxorubicin, stronger effect = lower value.
[17] abbreviates: H69AR cells, compound alone cytotoxicity.

Receptor tyrosine-protein kinase erbB-2 (Homo sapiens), sequence (P04626 whole entry, looked up): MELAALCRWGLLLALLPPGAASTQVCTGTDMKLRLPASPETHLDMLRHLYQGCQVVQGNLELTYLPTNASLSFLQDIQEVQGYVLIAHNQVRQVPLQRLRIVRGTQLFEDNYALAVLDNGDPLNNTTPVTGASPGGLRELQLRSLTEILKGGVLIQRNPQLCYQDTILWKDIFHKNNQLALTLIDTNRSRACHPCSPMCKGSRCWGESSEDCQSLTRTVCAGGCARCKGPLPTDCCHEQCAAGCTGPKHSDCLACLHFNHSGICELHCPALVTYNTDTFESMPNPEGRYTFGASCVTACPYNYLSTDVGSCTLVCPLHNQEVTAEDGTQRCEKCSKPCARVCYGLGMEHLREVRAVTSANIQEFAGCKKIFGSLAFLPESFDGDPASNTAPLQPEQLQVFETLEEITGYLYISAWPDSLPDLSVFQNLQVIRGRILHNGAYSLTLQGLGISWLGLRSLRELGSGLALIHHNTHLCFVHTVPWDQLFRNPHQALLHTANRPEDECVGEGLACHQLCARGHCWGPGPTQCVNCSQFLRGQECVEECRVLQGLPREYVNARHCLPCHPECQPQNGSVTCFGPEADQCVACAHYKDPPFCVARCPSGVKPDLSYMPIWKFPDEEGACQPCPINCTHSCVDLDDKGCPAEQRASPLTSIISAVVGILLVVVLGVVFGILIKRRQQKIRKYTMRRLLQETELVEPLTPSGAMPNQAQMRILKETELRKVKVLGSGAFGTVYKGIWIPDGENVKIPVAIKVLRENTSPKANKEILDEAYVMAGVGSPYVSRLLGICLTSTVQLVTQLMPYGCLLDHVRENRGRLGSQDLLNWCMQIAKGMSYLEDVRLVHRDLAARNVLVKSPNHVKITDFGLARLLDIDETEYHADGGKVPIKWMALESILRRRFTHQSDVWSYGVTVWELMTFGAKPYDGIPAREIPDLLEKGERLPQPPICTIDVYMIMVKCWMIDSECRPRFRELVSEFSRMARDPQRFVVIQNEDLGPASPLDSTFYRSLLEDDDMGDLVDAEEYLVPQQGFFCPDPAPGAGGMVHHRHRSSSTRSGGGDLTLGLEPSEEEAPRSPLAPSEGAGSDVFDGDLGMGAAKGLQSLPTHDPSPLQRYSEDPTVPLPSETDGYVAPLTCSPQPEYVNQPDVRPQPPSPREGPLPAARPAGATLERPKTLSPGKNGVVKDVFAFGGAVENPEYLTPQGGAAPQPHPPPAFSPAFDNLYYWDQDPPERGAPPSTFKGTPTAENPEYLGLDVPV

For `CC(=O)OCCNc1cc(N2CCN(C)CC2)c2noc3c2c1C(=O)c1ccccc1-3`, the viability in assay [1] was 83%; in assay [3] it was 83% (inactive); in [4] it was 68.9% (inactive); in [5], 66.9% (inactive); in [6] (setting [16]), 75.4%; in assay [6] (setting [17]), 66.9%. The results for the viability in [12] and in [13] were 76.8% (inactive) and 73% (inactive), respectively. Moreover, the Her2 level in assay [2] was 102% (inactive). For the same molecule, the differential viability (reversal) in assay [6] (H69AR cells + 2 uM doxorubicin) was -8.49% (inactive). For the same molecule, the inhibition is -1.54% (inactive) in assay [7], 3.33% (inactive) in [8] and 8.66% (active) in assay [14]. The figures for the growth inhibition in assay [9] and in assay [10] were -7.97% (inactive) and -9.2% (inactive), respectively. Besides, the viability increase in assay [11] is -6.89% (inactive). In assay [15], the RAM network inhibition was 12.4% (inactive).
For the molecule `CCOC(=O)c1ccccc1NC(=O)CSc1nccn1C`, the viability is 89% in assay [1]; 89% (inactive) in [3]; 94% (inactive) in assay [4]; 108% (inactive) in [5]; 92.7% in assay [6] (setting [16]); 108% in assay [6] (setting [17]). Moreover, the values for the viability in assay [12] and in assay [13] were 102% (inactive) and 98.2% (inactive), respectively. The Her2 level in assay [2] was 94% (inactive). Also, the differential viability (reversal) in [6] (H69AR cells + 2 uM doxorubicin) was 15.5% (inactive). Also, the inhibition was 0.91% (inactive) in assay [7], -3.44% (inactive) in assay [8] and 1.55% (inactive) in [14]. In addition, the growth inhibition in assay [9] was -4.88% (inactive); in [10], 3.13% (inactive). The viability increase in [11] was -1.73% (inactive). The RAM network inhibition in assay [15] was 1.28% (inactive).
Regarding `CCOc1ccc(C2CC(c3ccccc3C)n3nc(N)nc3N2)cc1` (stereo not drawn), the viability in assay [1] was 87.5%; in [3], 87.5% (inactive); in [4], 87.9% (inactive); in [5] it was 87.9% (inactive); in [6] (setting [16]), 102%; in assay [6] (setting [17]), 87.9%. The viability is 93.8% (inactive) in [12] and 83.3% (inactive) in assay [13]. Moreover, the Her2 level in [2] was 93.5% (inactive). Also, the differential viability (reversal) in assay [6] (H69AR cells + 2 uM doxorubicin) was -14.3% (inactive). The values for the inhibition in assay [7], in [8] and in assay [14] were -2.82% (inactive), -3% (inactive) and 1.23% (inactive), respectively. Moreover, the values for the growth inhibition in assay [9] and in assay [10] were -4.05% (inactive) and 0.985% (inactive), respectively. The viability increase in [11] is -1.27% (inactive). Also, the RAM network inhibition in [15] was 5.2% (inactive).
In the case of `C=CCc1ccccc1OCCCCN1CCCC1`, the viability was 70.5% in assay [1]; 70.5% (inactive) in assay [3]; 77.1% (inactive) in assay [4]; 83.3% (inactive) in assay [5]; 85.1% in assay [6] (setting [16]); 83.3% in [6] (setting [17]). Moreover, the figures for the viability in assay [12] and in assay [13] were 77.1% (inactive) and 80.8% (inactive), respectively. Moreover, the Her2 level in assay [2] is 101% (inactive). For the same molecule, in assay [6] (H69AR cells + 2 uM doxorubicin), the differential viability (reversal) was -1.74% (inactive). Moreover, the figures for the inhibition in assay [7], in [8] and in [14] were -9.05% (inactive), -1.31% (inactive) and 0.91% (inactive), respectively. Besides, the growth inhibition is 7.25% (inactive) in assay [9] and -3.4% (inactive) in assay [10]. For the same molecule, the viability increase in [11] was -7.03% (inactive). Also, the RAM network inhibition in [15] was 1.88% (inactive).
On to `CCOC(=O)c1ccc(-n2c(C)nc3c(cnn3-c3ccccc3C)c2=O)cc1`, for which the viability in assay [1] is 94%; in assay [3] it was 94% (inactive); in assay [4], 117% (inactive); in [5], 98.1% (inactive); in assay [6] (setting [16]), 102%; in assay [6] (setting [17]), 98.1%. Besides, the viability in [12] was 94.4% (inactive); in assay [13], 91% (inactive). The Her2 level in assay [2] was 108% (inactive). Further, the differential viability (reversal) in assay [6] (H69AR cells + 2 uM doxorubicin) is -3.79% (inactive). The inhibition in assay [7] is -0.8% (inactive); in assay [8], -3.93% (inactive); in assay [14], 1.17% (inactive). Moreover, the figures for the growth inhibition in [9] and in assay [10] were 2.42% (inactive) and 2.89% (inactive), respectively. Moreover, in assay [11], the viability increase was -0.28% (inactive). Besides, in assay [15], the RAM network inhibition was 2.95% (inactive).
As to `CC(=O)c1sc(NC(=O)C2COc3ccccc3O2)nc1C` (stereo not drawn), the viability is 102% in [1]; 102% (inactive) in assay [3]; 80.7% (inactive) in [4]; 89.2% (inactive) in [5]; 77.8% in assay [6] (setting [16]); 89.2% in assay [6] (setting [17]). The figures for the viability in [12] and in assay [13] were 99.4% (inactive) and 99% (inactive), respectively. Further, in [2], the Her2 level is 97.5% (inactive). Also, the differential viability (reversal) in assay [6] (H69AR cells + 2 uM doxorubicin) was 11.4% (inactive). Also, the inhibition in assay [7] is 4.1% (inactive); in assay [8], 3.5% (inactive); in [14] it was 0.05% (inactive). In addition, the growth inhibition was -8.75% (inactive) in [9] and -3.37% (inactive) in assay [10]. Also, the viability increase in assay [11] was -1.12% (inactive). Also, in assay [15], the RAM network inhibition was -0.31% (inactive).
For `Cc1ccc(C(=O)OCC(=O)Nc2ccc3c(c2)OCO3)o1`, the viability in assay [1] is 110%; in assay [3] it was 110% (inactive); in assay [4], 102% (inactive); in assay [5], 97.3% (inactive); in assay [6] (setting [16]) it was 95.3%; in assay [6] (setting [17]) it was 97.3%. In addition, the viability in [12] is 97.6% (inactive); in [13] it was 99.3% (inactive). For the same molecule, the Her2 level in assay [2] was 118% (inactive). For the same molecule, the differential viability (reversal) in assay [6] (H69AR cells + 2 uM doxorubicin) is 1.98% (inactive). Moreover, the inhibition in assay [7] is -2.16% (inactive); in assay [8], -5.87% (inactive); in [14], 0.95% (inactive). In addition, the growth inhibition in [9] was -4.63% (inactive); in assay [10], -8.6% (inactive). Further, the viability increase in [11] is -1.03% (inactive). The RAM network inhibition in assay [15] was 2.58% (inactive).
Regarding `COc1ccc(NC(=O)CN(c2ccc(C(C)C)cc2)S(=O)(=O)c2c(C)noc2C)cc1OC`, the viability in [1] was 90.5%; in assay [3], 90.5% (inactive); in assay [4], 58.7% (inactive); in [5] it was 84.9% (inactive); in assay [6] (setting [16]), 91.3%; in assay [6] (setting [17]), 84.9%. Besides, the viability in [12] is 94.5% (inactive); in assay [13], 90.8% (inactive). In addition, in assay [2], the Her2 level was 99% (inactive). Also, the differential viability (reversal) in assay [6] (H69AR cells + 2 uM doxorubicin) was -6.37% (inactive). Moreover, the values for the inhibition in [7], in assay [8] and in assay [14] were 1.41% (inactive), -2.17% (inactive) and 3.67% (inactive), respectively. Also, the growth inhibition in assay [9] was -14.5% (inactive); in assay [10] it was -5.8% (inactive). For the same molecule, in assay [11], the viability increase was -3.99% (inactive). In addition, in assay [15], the RAM network inhibition was 3.37% (inactive).
In the case of `Cc1cc(C)cc(NC(=O)CSc2nnc(Cc3cccn3C)n2-c2ccc(F)cc2)c1`, the viability was 87% in assay [1]; 87% (inactive) in assay [3]; 63.1% (inactive) in assay [4]; 86.6% (inactive) in [5]; 72.6% in [6] (setting [16]); 86.6% in assay [6] (setting [17]). Besides, the viability is 74.6% (inactive) in assay [12] and 71.6% (inactive) in [13]. Moreover, the Her2 level in assay [2] was 84% (inactive). Also, the differential viability (reversal) in assay [6] (H69AR cells + 2 uM doxorubicin) is 14% (inactive). Also, the inhibition in assay [7] is -1.2% (inactive); in [8] it was -11.5% (inactive); in assay [14], 3.69% (inactive). The growth inhibition in assay [9] is 3.92% (inactive); in assay [10] it was 14.7% (inactive). The viability increase in [11] is -4.83% (inactive). In addition, the RAM network inhibition in assay [15] is 7.38% (inactive).

One may read the viability as a read-out of living cells in per cent, often relative to untreated cells. As usually defined, the inhibition is the change of the read-out against control, counted positive when it falls.
